Among all 69,000 compounds or so, about 1,000 (1.4%) showed an effect of 50% or more. What follows is part of a selection rich in strong results, with near analogues and random picks from the rest.
Test system: Leishmania donovani
Experiment: Leishmania intramacrophage assay
Format: functional, organism-based
Design: scale not given: in the data most compounds retested in dose-response had high values

SMILES	Percent Effect (30.3 µM, […]) [%]	Percent Effect (30 µM, 30.03 µM) [%]
Cc1nc(C)n(CCNC2CCN(c3ncnc4c(C)csc34)CC2)n1	-18.48	–
CC(C)C(C(N)=O)c1cccc(Cl)c1 (centres undefined)	23.22	–
Cc1c(-c2ccccc2)nc2c(c(C)c(C)n2CCN(C)C)c1N	99.06	–
CCOc1ccc(CN(C)C(=O)c2nc(N3CCCC3)ncc2Cl)cc1	58.99	–
CN(C)CCOCC1CN(Cc2ccsc2)Cc2ccnn2C1.O=C(O)C(F)(F)F.O=C(O)C(F)(F)F.O=C(O)C(F)(F)F (centres undefined)	–	9.716
COc1ncccc1C(=O)N1CC[C@]2(C[C@@H](Oc3cccnc3)CO2)C1.O=C(O)C(F)(F)F.O=C(O)C(F)(F)F	31.08	–
Cc1ccc(S(=O)(=O)N2CCN(CCCO)CC2)s1	55.51	–
Cc1noc(C)c1CN(C)C(=O)c1nc(N2CCCC2)ncc1Cl	-8.961	–
COc1ccc(CN2CC[C@H](O)[C@@H]2Cc2cnn(C)c2)cc1.O=C(O)C(F)(F)F	36.9	–
O=C(c1ccc(=O)[nH]n1)N1CCNCC1c1ccccc1 (centres undefined)	-5.209	–
CC(C)CSCCN1CCCN(S(C)(=O)=O)CC1	6.004	–
Cn1ccnc1SCCNC1CCN(c2nc3ccccc3s2)CC1	43.39	–
CCc1cc(NCCCc2nc(C)no2)nc(-c2ccncc2)n1	-6.6	–
Cc1ccc(C(=O)N(CC2CCCO2)c2ccncc2)o1 (centres undefined)	23.81	–
COC1COC2(CCN(C(=O)c3ccccc3F)CC2)C1 (centres undefined)	35.35	–
Cc1cc(C(=O)NC2CC(=O)N(C(C)C)C2=O)c(C)n1C(C)C (centres undefined)	19.34	–
Cc1ncccc1Oc1cncc(C2CCCN2Cc2cncn2C)n1 (centres undefined)	19.44	–
CN(CCn1cncc1-c1cnc(N2CCOCC2)nc1)C1CCCC1	22.37	–
O=C1CCOC[C@]2(CN(Cc3ccccc3)C[C@H]2c2ccccc2)N1	-10.32	–
CCC(C)Oc1ccc(CNCCNC(C)=O)cc1Cl (centres undefined)	40.54	–
COc1ccc(CN2CC[C@@H](O)[C@@H]2Cc2ccccc2)cc1.O=C(O)C(F)(F)F	–	-18.25
CCc1nc(N)sc1C(=O)N1CCCC(COc2cccc(C)c2)C1 (centres undefined)	-12.25	–
CC(OCc1ccccc1)C(=O)NC1CCN(CC(N)=O)CC1 (centres undefined)	21.11	–
O=C1CO[C@H]2CN(Cc3cccc4[nH]ccc34)C[C@@H]2N1C1CCOCC1	12.12	–

SMILES	Percent Effect (30.3 µM, […]) [%]	Percent Effect (30 µM, 30.03 µM) [%]
Cc1c(-c2cc(C(F)(F)F)nc(N3CCC(N)CC3)n2)cnn1C	81.41	–
Cc1ccc(SCCN(C)C(=O)c2cn([C@H]3CC[C@@H](N)CC3)nn2)cc1	-26.18	–
Cc1nc(CN2CCCC(NCCOc3ccccc3)C2)no1 (centres undefined)	–	33.1
Cc1cnc(C)c(N2CCCC(CO)(Cc3cccc(Cl)c3)C2)n1 (centres undefined)	-33.57	–
Cc1cc(N2CCC(N(C)C(=O)c3ccccc3F)CC2)nc(C)n1	35.99	–
COc1cccc(CN2CCCC3(CCN(C(=O)[C@H]4CCCO4)C3)C2)c1 (some centres undefined)	–	29.96
Cc1nn(C)c(N2CCOCC2)c1CNC1CCS(=O)(=O)C1 (centres undefined)	15.34	–
Cc1ccc(C2CCCN2S(=O)(=O)N(C)Cc2cnn(C)c2)o1 (centres undefined)	-0.6676	–
CCNc1ncc(-c2cc(-c3ccn(C)c3)nc(N)c2C#N)cn1	-7.222	–
O=C1CC[C@H](C(=O)N(CCc2ccccc2)C2CCOC2)N1 (some centres undefined)	6.545	–
Cc1ccccc1C(Nc1ncnc2c1CCNC2)c1ccccc1 (centres undefined)	61.26	–
Cc1noc(C)c1C(=O)N(C)C(C)c1cccnc1 (centres undefined)	-5.434	–
CSc1nc2cc(C)n(CC(=O)N3CCCC3)c2c(=O)n1CC(C)C	6.672	–
Cc1oncc1C(=O)N1CCC2(CCN(Cc3ccccn3)C2=O)C1 (centres undefined)	–	-19.39
CN1CCCN(C(=O)c2nc3sccn3c2-c2ncc[nH]2)CC1	0.9103	–
O=C(c1ccoc1)N1CCCCC1c1nc[nH]n1 (centres undefined)	24.92	–
CCc1cnc2c(c1Nc1cccc(OC)c1)c(=O)n(C)c(=O)n2C	19.41	–
CC(C)Cc1cc(C(=O)NCCn2nc3ccccn3c2=O)[nH]n1	7.621	–
CC(C#N)CNC(=O)Nc1ccc(Br)cc1 (centres undefined)	6.996	–
O=c1[nH]ncc(NCCOc2cccc(Br)c2)c1Cl	33.92	–
CC(C)(C)OC(=O)N[C@@H]1C[C@@H](O)CN(C(=O)c2cccc(F)c2)C[C@H]1O	29.87	–
Cc1cc(C)cc(OCn2ccc(C(=O)O)n2)c1	36.81	–
Cc1nc(N2C[C@@H](CN3CCCN(C)CC3)[C@@H](CO)C2)c2ccsc2n1	-13.66	–
CCCn1nnnc1CN1Cc2ccccc2CC1c1nnc(C)o1 (centres undefined)	14.94	–

SMILES	Percent Effect (30.3 µM, […]) [%]	Percent Effect (30 µM, 30.03 µM) [%]
COc1cccc(CN2CCCC3(CCN(C(=O)c4ccco4)C3)C2)c1 (centres undefined)	–	53.43
CCCc1ccc(C(C)Nc2ncnc3c2CCNC3)cc1 (centres undefined)	81.31	–
CC1(C)CN(C(CNS(N)(=O)=O)c2ccc(Cl)cc2)CCO1 (centres undefined)	-5.286	–
COc1ccc(N(c2ccccc2)c2ccc(C(=O)O)s2)cc1	6.692	–
CC(=O)Nc1nc(C(=O)N2CCCC2c2noc(C(C)C)n2)cs1 (centres undefined)	-12.95	–
Cc1cc(C)n(CC2CCCN2CC(=O)N(C)Cc2ccco2)n1 (centres undefined)	34.8	–
Nc1nc(CCCNC(=O)c2ccc(C3CCCNC3)cc2)cs1 (centres undefined)	19.48	–
c1ccc(CN2CCC(CNc3ncnc4c3CCNCC4)CC2)cc1	-23.91	–
Cn1ccnc1C(=O)NC[C@@H]1OC[C@H]2CN(CC3CC3)CC[C@H]21.O=C(O)C(F)(F)F	33.21	–
Cc1nc(CN2CCc3ncnc(-c4ccsc4)c3CC2)cs1.O=C(O)C(F)(F)F	54.86	–
COc1ccc(C)cc1NC(=O)Nc1cnc(N2CCOCC2)nc1	-26.13	–
OC(CNc1nc(C2CCCC2)nc2c1CCNCC2)C(F)(F)F (centres undefined)	100.7	–
CCCOc1ccccc1CCCNc1ncnc2oc(C)nc12	83.62	–
Cc1noc([C@@H]2C[C@H]3CN(C(=O)C4CCN(C)CC4)C[C@H]3O2)n1.O=C(O)C(F)(F)F	33.07	–
Cc1nc2c(NCC(C)N(C)c3ccccc3)ncnc2o1 (centres undefined)	33.01	–
CCOCC(O)CN1CCN(C(=O)C2CCC2)CC1 (centres undefined)	23.63	–
Cc1cc2nc(C(C)C)cc(N3CCC(O)CC3)n2n1	27.64	–
NC(=O)C1CCN(S(=O)(=O)c2cnn(-c3ccccc3)c2)CC1	68.11	–
CCc1nc2c(NCC3COc4c(cccc4OC)C3)ncnc2o1 (centres undefined)	45.88	–
CCn1c(N)nc2cc(C(=O)N3Cc4ccccc4C3)cnc21	1.909	–
O=C(c1ccc(F)c(F)c1)N1CCC[C@]2(C[C@@H](OCC3CC3)CO2)C1	53.63	–
CCOC(=O)CNC(=O)c1cc2n(n1)CCCO2	10.49	–
CCC(CNC(=O)NCc1cc[nH]n1)N1CCCC1 (centres undefined)	10.3	–
CNc1nc(C(=O)N2C[C@H]3CC[C@@H]2CN(C2CCOCC2)C3)cs1	4.94	–

SMILES	Percent Effect (30.3 µM, […]) [%]	Percent Effect (30 µM, 30.03 µM) [%]
CC(C)N(C)C(=O)C1CSCN1S(=O)(=O)c1ccccc1F (centres undefined)	51.74	–
Cc1nc2c(c(NCC(O)C(F)(F)F)n1)CCNCC2 (centres undefined)	-15.94	–
Cc1ccc(C)c(CSc2nnc(C(N)C(C)C)o2)c1.Cl (centres undefined)	-13.85	–
CN1CC[C@@H]2[C@@H](CO[C@H]2CNC(=O)c2nccn2C)C1.O=C(O)C(F)(F)F	58.2	–
CC(C)CN1CCC2(CCN(Cc3nccs3)CC2)C1=O.O=C(O)C(F)(F)F	12.73	–
CC(C)CCNC(=O)c1c(-n2cnnn2)sc2c1CCCC2	-26.12	–
COc1ccc(C)cc1NC(=O)Nc1cnc(N2CCCC2)nc1	-0.2164	–
CCOCC1CN(C(=O)Cc2ccsc2)Cc2ccnn2C1.O=C(O)C(F)(F)F (centres undefined)	51.92	–
O=C(O)C(F)(F)F.O=C(c1cocn1)N1C[C@H]2CCC[C@@]2(COc2ccccn2)C1	20.04	–
Cc1nc(CNCc2cccc(OC34CCCN(CC3)C4)c2)n[nH]1 (centres undefined)	36.42	–
Cc1nn(C)c(C)c1S(=O)(=O)N(CC(N)=O)CC(C)C	-2.964	–
Fc1cccc(-c2cccc(N3CCC(NC4CCCOC4)CC3)c2)c1 (centres undefined)	98.85	–
Cc1[nH]c2ccc(C#N)cc2c1CCNc1ncnc2c1CCNCC2	16.81	–
N#Cc1ccc(CN2C(=O)c3ccccc3CS2(=O)=O)cc1	-16.87	–
CN(Cc1ccsc1)C(=O)c1nc(N2CCCCC2)ncc1Cl	60.89	–
CCC(=O)c1ccccc1NN1c2ccccc2C(=O)C1(C)OC (centres undefined)	62.96	–
CCc1c(C)sc2c1c(N)nc(=O)n2CCN(C)C	-18.16	–
COC(=O)CCc1c(C)nn(-c2nc(C)cc(=O)[nH]2)c1C	–	-18.05
Cc1ccc(S(=O)(=O)N2CCN(CCC#N)CC2)s1	34.19	–
CN1[C@H]2CC[C@@H]1CN(C(=O)c1ccc(-c3ccccc3)[nH]1)CC2	78.84	–
CC(Nc1ncnc2c1CCNC2)c1ccc2c(c1)CCCC2 (centres undefined)	82.26	–
CC(CNc1cncc(-n2cccn2)n1)N(C)c1ccccc1 (centres undefined)	–	31.44

Source: ChEMBL document CHEMBL3988442, “University of Dundee, Small-Polar-MMV Screening Library” (2021)
